PubChem BioAssay (NCI)
This is part of a sample that, as a whole, favours compounds with a hit. Of some 79,000 tested, about 15% had one in any assay. Cut-off read from the data, not from the text of the source: active = growth inhibition above about 70%; inactive = the rest.

Legend:
[1] = NCI Yeast Anticancer Drug Screen. Data for the rad50 strain (AID 155);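 note: 0% = growth of vehicle-only cultures of the same strain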; conditions: S. cerevisiae rad50 strain growth inhibition; at 50.0 µM; hits give high values
Summary of the method: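 Inhibition values express reduced yeast growth in compound-treated cultures relative to vehicle-treated controls.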

[2] = NCI Yeast Anticancer Drug Screen. Data for the mec2-1 strain (AID 157); conditions: S. cerevisiae mec2-1 strain, at 50.0 µM, hits give high values
Summary of the method: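 Strain: mec2-1 (DNA repair/cell cycle alteration). Compound exposure, then growth measured; inhibition expressed relative to vehicle.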

[3] = NCI Yeast Anticancer Drug Screen. Data for the sgs1 mgt1 strain (AID 161);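 note: 0% = growth of cultures given vehicle only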; conditions: S. cerevisiae sgs1 mgt1 strain, at 50.0 µM, hits give high values
Summary of the method: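 Genetically altered yeast, compound exposure, growth inhibition relative to vehicle.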

[4] = NCI Yeast Anticancer Drug Screen. Data for the cln2 rad14 strain (AID 165);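 note: 0% = growth equal to vehicle treated cultures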; conditions: S. cerevisiae cln2 rad14 strain, at 50.0 µM, hits give high values
Summary of the method: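 Compounds are applied to the cln2 rad14 yeast strain, and growth is then compared with that of vehicle-treated cultures to give inhibition.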

[5] = NCI Yeast Anticancer Drug Screen. Data for the bub3 strain (AID 167); conditions: S. cerevisiae bub3 mutant strain, at 50.0 µM, hits give high values
Summary of the method: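 Steps: expose the mutant yeast strain to compound; grow alongside vehicle-treated cultures; measure growth; express inhibition against the vehicle cultures.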

[6] = NCI Yeast Anticancer Drug Screen. Data for the mlh1 rad18 strain (AID 175); conditions: S. cerevisiae mlh1 rad18 strain growth inhibition; at 50.0 µM; hits give high values
Summary of the method: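 Read-out is yeast growth inhibition, calculated against vehicle-only controls. The compound was applied to a strain engineered with DNA damage repair alterations.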

Measured: growth inhibition

CC1C(=O)OC2C1CCC1(C)C=CC(=O)C(C)C21 (configuration not stated)
inactive: [1] 10.7% | [2] 4.95% | [3] 1.15% | [4] -23.2% | [5] 1.85% | [6] 14.8%

OC1(Cl)c2cccc3cccc(c23)C1(O)Cl (configuration not stated)
inactive: [1] -0.8% | [2] 5.8% | [3] 2.6% | [4] -9.45% | [5] 0.25% | [6] -14.1%

N#Cc1cc(Cl)ccc1N=Cc1c(Cl)cccc1Cl
inactive: [1] 19.4% | [2] 16.5% | [3] 39.4% | [4] 14.6% | [5] -6.55% | [6] 12.8%

Cn1c(=O)c2c(n(C)c1=O)n1c(=O)c3ccccc3nc1n2C
inactive: [1] 12.9% | [2] 2.3% | [3] -15.6% | [4] -7.1% | [5] -7.3% | [6] -6.55%

C=CCCCCCCCCCCCCCCCCCC
inactive: [1] -3.55% | [2] -3.8% | [3] 2.8% | [4] 5.9% | [5] -5.3% | [6] 6.2%

COc1ccc(C(C#N)Cc2ccccc2)c([N+](=O)[O-])c1 (configuration not stated)
inactive: [1] 17.6% | [2] -5.75% | [3] 4.8% | [4] -34.2% | [5] 0.45% | [6] 16.4%

C[N+]1(C)CCCC(OC(=O)C(O)(c2ccccc2)c2ccccc2)C1 (configuration not stated)
inactive: [1] 38% | [2] 10.1% | [3] 15.6% | [4] -18.9% | [5] 13.6% | [6] 27.7%

Cc1ccc(S(=O)(=O)NNC(=O)c2ccc[nH]2)cc1
inactive: [1] -1.5% | [2] -24.2% | [3] -7.85% | [4] 7.65% | [5] 9.9% | [6] 6.35%

O=C(O)C(Cc1cccs1)(Cc1cccs1)C(=O)O
inactive: [1] -9% | [2] -4.6% | [3] -2.9% | [4] -18.7% | [5] -9.75% | [6] -2.2%

[O-][N+](CCO)(CCO)Cc1ccccc1
inactive: [1] 14.1% | [2] 1.05% | [3] 19.8% | [4] 6.2% | [5] 9.65% | [6] 26.6%

COc1nc(N)c(NC(C)=O)c(=O)n1C
inactive: [1] 3.9% | [2] -19.2% | [3] -21.4% | [4] -4.3% | [5] -22.6% | [6] 9%

C(=C(c1ccccc1)c1ccccc1)=C(c1ccccc1)c1ccccc1
inactive: [1] 30.8% | [2] 12.9% | [3] 24.6% | [4] -15.4% | [5] 4.95% | [6] 32%

N#Cc1[nH]cnc1O
inactive: [1] -9.6% | [2] -10.4% | [3] -11.4% | [4] 7.7% | [5] 17.4% | [6] -5.85%

O=c1cc(C=Nc2cccc(Br)c2)[nH]c(=S)[nH]1
inactive: [1] -4.4% | [2] -17.4% | [3] -15.4% | [4] -24.8% | [5] -10.1% | [6] -10%

CCCCCCC(C)(C)NC(N)=O
inactive: [1] -9.4% | [2] 4.4% | [3] -4.5% | [4] 16.8% | [5] 3.75% | [6] -11.8%

COC1OC2COC(c3ccccc3)OC2C(NC(C)=O)C1OC(C)=O (configuration not stated)
inactive: [1] 4.6% | [2] 17.7% | [3] 8.9% | [4] 9.9% | [5] -12.5% | [6] -13.1%

CC1=C[C@H](C[C@]2(C)c3c(c4c(C)cccc4oc3=O)O[C@@H]2C)OC1=O
inactive: [1] 1% | [2] 24.4% | [3] 11.3% | [4] 17.2% | [5] -3.2% | [6] 33.2%

CCOC(=O)c1ccc(NCc2nc3ccccc3nc2C)cc1
inactive: [1] -17.8% | [2] -4% | [3] -18% | [4] -29.1% | [5] 1.95% | [6] -19.2%

NC(=S)c1cc[n+]([O-])cc1
inactive: [1] 8.65% | [2] 2.55% | [3] 5.4% | [4] -11.2% | [5] -7.2% | [6] -3.8%

O=C1NCC2(CCN(CC3COc4ccccc4O3)CC2)N1c1ccccc1 (configuration not stated)
inactive: [1] -23.3% | [2] -18.2% | [3] -21% | [4] -2.95% | [5] -3.2% | [6] -34.5%

CC(=O)OCC1CC=CCC1C (configuration not stated)
inactive: [1] 5.35% | [2] -15.7% | [3] -10.2% | [4] 1.75% | [5] 2.75% | [6] 1.5%

Clc1ccc(-c2nnc(-c3ccc(Cl)c(Cl)c3)o2)cc1Cl
inactive: [1] 0.25% | [2] 9.95% | [3] 17.8% | [4] -30.5% | [5] -10.9% | [6] 22.9%

O=C(O)CN=CC(O)C(O)C(O)C(O)CO (configuration not stated)
inactive: [1] -9.8% | [2] -3.8% | [3] 3.9% | [4] 4.4% | [5] 9.15% | [6] -2.45%

Cc1ccc(-c2nnc(C)o2)cc1
inactive: [1] 5.55% | [2] -6.65% | [3] -7.85% | [4] -35.6% | [5] 13.3% | [6] 6.2%

CC1(CO)C(O)CCC2(C)C1C(O)CC1CC3CC12CCC3(O)CO (configuration not stated)
inactive: [1] -12.8% | [2] -17.9% | [3] 1.3% | [4] -0.8% | [5] -21.1% | [6] -22.1%

O=C(CCn1[nH]c(=O)c(Cl)c(Cl)c1=O)NNC(=O)C[n+]1ccccc1
inactive: [1] -4.2% | [2] -8.9% | [3] -28.3% | [4] 34.2% | [5] -7.05% | [6] -25.1%

O=C(O)CCC1CCc2cccc(OCC(=O)O)c2C1=O (configuration not stated)
inactive: [1] 2% | [2] -4.3% | [3] -16.2% | [4] 23.5% | [5] -4.4% | [6] -11.7%

CC(=O)NC(Cc1c[nH]c2ccccc12)C(=O)O (configuration not stated)
inactive: [1] -21.4% | [2] -37.8% | [3] -30.6% | [4] -23.4% | [5] -35.8% | [6] -5.65%

C[Si](C)(C)CCCO
inactive: [1] 0.25% | [2] 17.8% | [3] 3.3% | [4] 6.9% | [5] 9.25% | [6] 10%

O=C(COc1cc(Cl)c(Cl)cc1Cl)Oc1ccccc1
inactive: [1] -0.3% | [2] 4.95% | [3] 7.65% | [4] -8.85% | [5] 8.5% | [6] 3.6%

CCCCCCCCCCCCCCCCS(=O)(=O)N/N=C(/c1cccc(N)c1)N1CCOCC1
inactive: [1] -29.6% | [2] -40.8% | [3] -13.2% | [4] 4.2% | [5] -7.75% | [6] -21.2%

C=CC(C)(C)C1=CC(=O)C(OC)=CC1=O
inactive: [1] 1.75% | [2] -6.15% | [3] -3.7% | [4] -54.9% | [5] 4.15% | [6] -6.65%

CCCCNS(=O)(=O)c1cc(C(=O)O)cc(C(=O)O)c1
inactive: [1] 2.55% | [2] -7% | [3] 4.25% | [4] -33.9% | [5] 2.75% | [6] -1.7%

CC(=O)Oc1ccccc1C#CC(=O)O
inactive: [1] 17.3% | [2] 25.6% | [3] 34% | [4] -1.2% | [5] -0.7% | [6] 15.4%

OC1CCC(C2CCCCC2)CC1 (configuration not stated)
inactive: [1] -8.5% | [2] -8.05% | [3] -2.65% | [4] 6.8% | [5] -14.3% | [6] -8.65%

CN(C)CCOC(=O)Nc1ccccc1C(F)(F)F
inactive: [1] 16.1% | [2] -8.1% | [3] 17.1% | [4] 21.8% | [5] 19.8% | [6] 12.2%

CC(O)C(O)C(O)C(=O)C=O (configuration not stated)
inactive: [1] 5.8% | [2] 29.1% | [3] 6.1% | [4] 14.2% | [5] -25.4% | [6] 10.4%

C=Nc1ccc(C)cc1
inactive: [1] 6.7% | [2] -14.8% | [3] -12% | [4] -15.7% | [5] -2.7% | [6] -18.4%

CCOC(=O)/C(=C\OC(=O)c1ccccc1)NC(=O)Cc1ccccc1
inactive: [1] -1.9% | [2] 25.6% | [3] 22% | [4] -98.8% | [5] 37.2% | [6] 23.4%

COc1ccc(CCN=C2OCc3ccccc32)cc1OC
inactive: [1] 36.1% | [2] -49.6% | [3] -42.6% | [4] -18.6% | [5] -21.5% | [6] -50.7%

O=C(CCCO)c1nc2ccccc2s1
inactive: [1] -2.5% | [2] 12.9% | [3] 2.8% | [4] -8.55% | [5] 11.8% | [6] 4.7%

CC(c1ccc(N)cc1)n1cnc2c(Cl)ncnc21 (configuration not stated)
inactive: [1] -3.75% | [2] 18.2% | [3] 4.1% | [4] -5.5% | [5] 8.85% | [6] 7.85%
